Test results published in PubChem BioAssay (Tox21).
Inconclusive results are not listed. Active and inactive are the calls of the source. Unless noted, the call rests on the fitted dose curve; in most records, active means well fitted curve in the direction sought with a large enough effect in the repeat runs; inconclusive means weak or mixed curves; inactive means no such curve, though single readings can be large; an effect the other way counts as inactive or inconclusive. Non-standard residues stand in square brackets, D forms with d. Residues, ends and D or L forms follow the SMILES beside them. *: point of attachment. Sta = CC(C)C[C@H](N)[C@@H](O)CC(=O)O; Isovaleryl = CC(C)CC(=O)*

Experiments:
[1] = qHTS assay to identify aromatase inhibitors - cell viability counter screen (AID 743084);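 further: cells stimulated with testosterone during compound exposure; nearly all actives have a fitted effect of over 55% in size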
[2] = target: Aryl hydrocarbon receptor (Homo sapiens) (UniProt P35869); experiment: qHTS assay to identify small molecule that activate the aryl hydrocarbon receptor (AhR) signaling pathway (AID 743085);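 further: HG2L7.5c1 human HepG2 liver cells with stably integrated DRE-driven firefly reporter; series mostly up to about 70 µM; nearly all actives have a fitted effect of over 15% in size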
Chain of Aryl hydrocarbon receptor (Homo sapiens) (P35869 whole entry, looked up): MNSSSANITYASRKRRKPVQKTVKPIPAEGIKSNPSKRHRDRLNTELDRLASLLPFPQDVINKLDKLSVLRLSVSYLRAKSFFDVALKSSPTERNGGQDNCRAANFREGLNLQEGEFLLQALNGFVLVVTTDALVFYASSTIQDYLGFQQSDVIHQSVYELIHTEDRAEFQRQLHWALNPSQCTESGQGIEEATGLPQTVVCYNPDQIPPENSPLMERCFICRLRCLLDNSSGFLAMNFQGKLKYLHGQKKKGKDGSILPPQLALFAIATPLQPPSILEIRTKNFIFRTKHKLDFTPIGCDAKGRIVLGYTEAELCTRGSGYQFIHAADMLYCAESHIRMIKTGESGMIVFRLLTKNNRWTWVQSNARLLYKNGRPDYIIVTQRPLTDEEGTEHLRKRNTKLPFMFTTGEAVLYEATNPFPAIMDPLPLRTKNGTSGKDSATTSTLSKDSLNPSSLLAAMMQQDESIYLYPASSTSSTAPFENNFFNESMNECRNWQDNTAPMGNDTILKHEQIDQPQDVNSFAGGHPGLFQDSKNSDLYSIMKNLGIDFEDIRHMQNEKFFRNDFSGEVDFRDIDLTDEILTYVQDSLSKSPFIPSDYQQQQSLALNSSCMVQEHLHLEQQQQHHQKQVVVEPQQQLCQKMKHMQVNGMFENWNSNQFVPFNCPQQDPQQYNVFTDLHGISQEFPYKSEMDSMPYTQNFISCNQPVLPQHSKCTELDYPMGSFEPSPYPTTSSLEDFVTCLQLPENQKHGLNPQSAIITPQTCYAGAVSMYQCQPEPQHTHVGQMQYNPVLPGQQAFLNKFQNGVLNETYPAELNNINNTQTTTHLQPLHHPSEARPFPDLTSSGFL
Procedure, shortened: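 AhR agonist activity is inferred from enhanced light output of a DRE-controlled firefly luciferase reporter in HepG2 cells, measured with ONE-Glo following 24 h treatment at 37C.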

[3] = qHTS assay to identify small molecule that activate the aryl hydrocarbon receptor (AhR) signaling pathway - cell viability counter screen (AID 743086);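 further: HepG2 liver cells carrying the AhR DRE luciferase reporter; series mostly up to about 70 µM; nearly all actives have a fitted effect of over 45% in size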
Procedure, shortened: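 Cytotoxicity counter screen: CellTiter-Fluor signal (30 min, 37 C) in 4000 HepG2 cells/well carrying the DRE-luciferase reporter, following 24 h compound exposure at 37 C.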

[4] = target: Peroxisome proliferator-activated receptor gamma (Homo sapiens) (UniProt P37231); experiment: qHTS assay to identify small molecule agonists of the peroxisome proliferator-activated receptor gamma (PPARg) signaling pathway (AID 743094; active means well fitted activation curve with a large enough effect in the signal ratio in the repeat runs, not every such curve was filed as active; the % refers to the signal ratio)
Chain of Peroxisome proliferator-activated receptor gamma (Homo sapiens) (P37231 whole entry, looked up): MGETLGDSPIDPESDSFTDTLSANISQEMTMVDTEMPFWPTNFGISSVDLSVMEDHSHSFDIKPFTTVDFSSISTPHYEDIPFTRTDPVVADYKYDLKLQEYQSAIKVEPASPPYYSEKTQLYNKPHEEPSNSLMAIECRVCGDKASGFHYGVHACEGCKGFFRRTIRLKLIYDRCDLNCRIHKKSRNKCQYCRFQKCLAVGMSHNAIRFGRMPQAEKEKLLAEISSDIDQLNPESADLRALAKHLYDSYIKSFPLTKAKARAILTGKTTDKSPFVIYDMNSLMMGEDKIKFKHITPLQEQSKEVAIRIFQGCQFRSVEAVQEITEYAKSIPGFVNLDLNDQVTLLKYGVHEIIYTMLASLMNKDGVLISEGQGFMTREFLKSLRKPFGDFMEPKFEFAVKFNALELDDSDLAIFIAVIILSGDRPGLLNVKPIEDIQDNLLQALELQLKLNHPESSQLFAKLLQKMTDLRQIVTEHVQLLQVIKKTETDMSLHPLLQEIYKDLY
Procedure, shortened: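 Quantitative HTS agonist mode: stable HEK293H line with UAS-beta-lactamase reporter under PPARg control, 17 h compound exposure at 37C, fluorescence after 1 h FRET substrate loading at room temperature.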

[5] = target: Peroxisome proliferator-activated receptor gamma (Homo sapiens) (UniProt P37231); experiment: qHTS assay to identify small molecule antagonists of the peroxisome proliferator-activated receptor gamma (PPARg) signaling pathway (AID 743191; calls by dose curve; further: series mostly up to about 63 µM; nearly all actives have a fitted effect of over 30% in size)
Procedure, shortened: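 Beta-lactamase reporter under UAS control in HEK293H PPARg-bla cells; compound treatment 17 h at 37C. Read-out: fluorescence intensity after 1 h room-temperature incubation with LiveBLAzer B/G FRET substrate.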

[6] = qHTS assay to identify small molecule antagonists of the peroxisome proliferator-activated receptor gamma (PPARg) signaling pathway - cell viability counter screen (AID 743194); further: nearly all actives have a fitted effect of over 55% in size
Procedure, shortened: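 Viability was measured as CellTiter-Glo luminescence in GeneBLAzer PPARg UAS-bla HEK293H cells. These cells had been exposed 17 h at 37 C to compounds together with rosiglitazone at 50 nM final, with the beta-lactamase readout taken in the same wells.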

[7] = qHTS assay for small molecule agonists of the antioxidant response element (ARE) signaling pathway (AID 743202; active means well fitted activation curve with a large enough effect in the signal ratio in the repeat runs, not every such curve was filed as active; the % refers to the signal ratio; further: potency means the concentration at half of the fitted maximal effect)
Procedure, shortened: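 An ARE-responsive beta-lactamase gene stably integrated in HepG2 cells serves as reporter. After 5 h plating and 16 h compound incubation at 37 C, fluorescence of the B/G FRET substrate was measured.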

[8] = qHTS assay for small molecule agonists of the antioxidant response element (ARE) signaling pathway - cell viability counter screen (AID 743203; calls by dose curve; further: nearly all actives have a fitted effect of over 55% in size)
Procedure, shortened: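 Seeded at 2,000 cells/well, ARE-bla HepG2 cells were incubated 5 hrs before compound addition. After 16 hrs of treatment at 37C with 5% CO2, CellTiter-Glo reagent was added and luminescence read 30 min later.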

[9] = qHTS assay for small molecule activators of the heat shock response signaling pathway - cell viability counter screen (AID 743209); further: nearly all actives have a fitted effect of over 50% in size
Procedure, shortened: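 First, HSE-bla HeLa cells were seeded at 1500 cells/well and kept overnight at 37 C. Next, compounds were pinned in and incubated 5 h. After the FRET substrate step, CellTiter-Glo was added and luminescence read 30 min later.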

[10] = qHTS assay for small molecule activators of the heat shock response signaling pathway (AID 743210; active means well fitted activation curve with a large enough effect in the signal ratio in the repeat runs, with a control signal flat, not every such curve was filed as active; the % refers to the signal ratio;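 further: HeLa cells with beta-lactamase reporter driven by heat shock elements; series mostly up to about 63 µM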)
Procedure, shortened: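 In HSE-bla HeLa cells, 5 h compound incubation (37 C) precedes addition of LiveBLAzer B/G substrate; after 2.5 h at room temperature, fluorescence intensity indicates reporter induction.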

[11] = qHTS assay to identify small molecule agonists of the peroxisome proliferator-activated receptor delta (PPARd) signaling pathway - cell viability counter screen (AID 743211); further: nearly all actives have a fitted effect of over 55% in size
Procedure, shortened: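 qHTS cell viability: PPARd-bla HEK293H; 17 h cpd, 37C; CellTiter-Glo, luminescence at 30 min RT.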

[12] = target: Peroxisome proliferator-activated receptor delta (Homo sapiens) (UniProt Q03181); experiment: qHTS assay to identify small molecule antagonists of the peroxisome proliferator-activated receptor delta (PPARd) signaling pathway (AID 743215; active means well fitted inhibition curve with a large enough effect in the signal ratio in the repeat runs, not every such curve was filed as active; the % refers to the signal ratio;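 further: cells stimulated with agonist L165041 at 300 nM final during compound exposure; series mostly up to about 62 µM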)
Chain of Peroxisome proliferator-activated receptor delta (Homo sapiens) (Q03181 whole entry, looked up): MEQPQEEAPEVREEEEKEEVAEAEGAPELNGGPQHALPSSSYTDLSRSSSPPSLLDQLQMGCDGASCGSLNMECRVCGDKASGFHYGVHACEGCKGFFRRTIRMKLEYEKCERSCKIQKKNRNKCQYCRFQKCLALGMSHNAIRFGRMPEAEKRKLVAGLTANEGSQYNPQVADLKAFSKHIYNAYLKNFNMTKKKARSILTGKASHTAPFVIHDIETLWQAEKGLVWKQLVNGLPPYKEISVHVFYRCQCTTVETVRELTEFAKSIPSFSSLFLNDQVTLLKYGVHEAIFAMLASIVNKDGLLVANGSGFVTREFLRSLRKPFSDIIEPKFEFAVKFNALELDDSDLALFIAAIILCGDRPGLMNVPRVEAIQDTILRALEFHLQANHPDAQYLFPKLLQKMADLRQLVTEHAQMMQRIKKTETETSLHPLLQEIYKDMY
Procedure, shortened: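 Inhibition of L165041-driven (300 nM final) PPARd signaling is scored in HEK293H UAS-bla cells. Exposure lasts 17 h at 37 C; beta-lactamase activity is then read by FRET substrate fluorescence after 2 h at room temperature.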

[13] = target: Bile acid receptor (Homo sapiens) (UniProt Q96RI1); experiment: qHTS assay to identify small molecule antagonists of the farnesoid-X-receptor (FXR) signaling pathway (AID 743217; active means well fitted inhibition curve with a large enough effect in the signal ratio in the repeat runs, not every such curve was filed as active; the % refers to the signal ratio)
Chain of Bile acid receptor (Homo sapiens) (Q96RI1 whole entry, looked up): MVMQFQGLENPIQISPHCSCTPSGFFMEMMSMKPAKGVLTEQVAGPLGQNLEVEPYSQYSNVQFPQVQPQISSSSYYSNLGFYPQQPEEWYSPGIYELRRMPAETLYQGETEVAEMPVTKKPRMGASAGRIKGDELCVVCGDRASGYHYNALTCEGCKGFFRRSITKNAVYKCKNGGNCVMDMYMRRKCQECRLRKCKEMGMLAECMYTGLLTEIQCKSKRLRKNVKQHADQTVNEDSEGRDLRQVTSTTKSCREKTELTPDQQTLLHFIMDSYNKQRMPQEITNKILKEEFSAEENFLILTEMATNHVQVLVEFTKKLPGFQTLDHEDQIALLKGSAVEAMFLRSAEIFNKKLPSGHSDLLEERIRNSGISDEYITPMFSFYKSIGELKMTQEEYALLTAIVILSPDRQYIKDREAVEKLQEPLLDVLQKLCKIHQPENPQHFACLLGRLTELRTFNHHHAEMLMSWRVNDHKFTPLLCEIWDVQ
Procedure, shortened: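 Antagonist mode against 50 uM (final) chenodeoxycholic acid stimulation in FXR-bla HEK 293T cells, 16 h at 37 °C. Inhibition detected as reduced beta-lactamase activity via LiveBLAzer B/G FRET fluorescence after 2 h at room temperature.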

[14] = qHTS assay to identify small molecule agonists of the farnesoid-X-receptor (FXR) signaling pathway - cell viability counter screen (AID 743218); further: nearly all actives have a fitted effect of over 45% in size
Procedure, shortened: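 Cytotoxicity counter-screen run in parallel, same wells: FXR-UAS-bla HEK 293T cells dosed 16 h at 37 C, viability read by CellTiter-Glo luminescence after 30 min at room temperature.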

[15] = qHTS assay to identify small molecule antagonists of the farnesoid-X-receptor (FXR) signaling pathway - cell viability counter screen (AID 743221; active means well fitted cell-killing curve with a large enough effect in the repeat runs, not every such curve was filed as active; further: nearly all actives have a fitted effect of over 50% in size)
Procedure, shortened: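 After a 5 h settling period, FXR-bla HEK 293T cells receive compound and chenodeoxycholic acid (50 uM final) and incubate 16 h at 37 C; CellTiter-Glo luminescence, read after 30 min at room temperature, reports cell viability.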

[16] = target: Peroxisome proliferator-activated receptor delta (Homo sapiens) (UniProt Q03181); experiment: qHTS assay to identify small molecule agonists of the peroxisome proliferator-activated receptor delta (PPARd) signaling pathway (AID 743212; calls by dose curve)
Procedure, shortened: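 HEK293H UAS-bla reporter cells, human PPARd system; compounds delivered in DMSO after 5 h plating, then at 37 C. Beta-lactamase FRET read, 2 h RT substrate step.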

[17] = qHTS assay to identify small molecule antagonists of the peroxisome proliferator-activated receptor delta (PPARd) signaling pathway - cell viability counter screen (AID 743213); further: nearly all actives have a fitted effect of over 50% in size
Procedure, shortened: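 Viability counter-screen, qHTS format: PPARd-bla HEK293H, L165041 300 nM final, 17 h compound exposure at 37 C, CellTiter-Glo luminescence after 30 min RT.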

[18] = target: Vitamin D3 receptor (Homo sapiens) (UniProt P11473); experiment: qHTS assay to identify small molecule agonists of the vitamin D receptor (VDR) signaling pathway (AID 743222; calls by dose curve)
Chain of Vitamin D3 receptor (Homo sapiens) (P11473 whole entry, looked up): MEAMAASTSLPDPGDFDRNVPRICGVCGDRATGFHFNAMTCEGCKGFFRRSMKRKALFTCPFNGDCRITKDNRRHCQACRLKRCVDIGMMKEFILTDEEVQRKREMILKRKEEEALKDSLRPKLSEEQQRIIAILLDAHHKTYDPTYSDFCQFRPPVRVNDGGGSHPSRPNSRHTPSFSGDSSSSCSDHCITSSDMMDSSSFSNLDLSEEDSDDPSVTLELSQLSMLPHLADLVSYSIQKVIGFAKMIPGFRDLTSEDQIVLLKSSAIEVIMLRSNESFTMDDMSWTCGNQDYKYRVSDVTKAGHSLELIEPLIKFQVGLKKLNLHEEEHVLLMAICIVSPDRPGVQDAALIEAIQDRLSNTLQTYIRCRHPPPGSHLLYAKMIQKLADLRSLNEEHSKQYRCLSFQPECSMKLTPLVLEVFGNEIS
Procedure, shortened: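 Quantitative HTS agonist-mode screen: compounds in DMSO were pin-transferred onto VDR-bla cells and incubated 16 h at 37C, 5% CO2. Reporter activity was detected with LiveBLAzer B/G FRET substrate after 2 h at room temperature.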

[19] = target: Vitamin D3 receptor (Homo sapiens) (UniProt P11473); experiment: qHTS assay to identify small molecule antagonists of the vitamin D receptor (VDR) signaling pathway (AID 743223; active means well fitted inhibition curve with a large enough effect in the signal ratio in the repeat runs, not every such curve was filed as active; the % refers to the signal ratio)
Procedure, shortened: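 Reporter line VDR-bla; stimulus 1alpha,25-(OH)2 vitamin D3, 3 nM final; compound co-addition, 16 h 37C/5% CO2; LiveBLAzer B/G substrate 2 h RT; fluorescence intensity.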

[20] = target: Bile acid receptor (Homo sapiens) (UniProt Q96RI1); experiment: qHTS assay to identify small molecule agonists of the farnesoid-X-receptor (FXR) signaling pathway (AID 743220; active means well fitted activation curve with a large enough effect in the signal ratio in the repeat runs, not every such curve was filed as active; the % refers to the signal ratio)
Procedure, shortened: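 Beta-lactamase reporter under UAS control in GeneBLAzer FXR HEK 293T cells (5000/well) measured with LiveBLAzer FRET substrate after 2 h at room temperature. Compound exposure lasted 16 h at 37C.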

Measured: Potency

C/C(Cl)=C/CCl
inactive: [1] | [2] | [3] | [4] | [5] | [6] | [8] | [9] | [10] | [11] | [12] | [13] | [14] | [15]
active: [7] 31.2 µM

CC(=O)SCC(CC(=O)c1ccc(C)cc1)C(=O)O (stereo not given)
inactive: [1] | [2] | [3] | [4] | [5] | [6] | [7] | [8] | [9] | [10] | [11] | [16] | [17] | [12] | [15] | [18] | [19]

Nc1cc(S(=O)(=O)O)ccc1O
inactive: [1] | [2] | [3] | [4] | [5] | [6] | [7] | [8] | [9] | [10] | [11] | [16] | [17] | [12] | [14] | [15] | [18] | [19]

CC/C=C\CCCCCCCCCCOC(C)=O
inactive: [1] | [2] | [3] | [4] | [5] | [6] | [7] | [8] | [9] | [10] | [11] | [17] | [12] | [14] | [15] | [18] | [19]

CCOC(=O)CC
inactive: [1] | [2] | [3] | [4] | [5] | [6] | [7] | [8] | [9] | [10] | [11] | [12] | [13] | [20] | [15]

CC[C@@]1(c2ccccc2)NC(=O)N(C)C1=O
inactive: [1] | [2] | [3] | [4] | [5] | [6] | [7] | [8] | [9] | [10] | [11] | [17] | [14] | [20] | [15] | [18]

C=CCN1CCc2nc(N)sc2CC1
inactive: [1] | [2] | [3] | [4] | [5] | [6] | [7] | [9] | [10] | [11] | [16] | [17] | [12] | [14] | [15] | [18] | [19]

C/C=C(\C)C=O
inactive: [1] | [2] | [3] | [4] | [5] | [6] | [7] | [8] | [9] | [10] | [16] | [17] | [12] | [13] | [14] | [20] | [15] | [18] | [19]

CCCCCCCCCCCCCCBr
inactive: [1] | [2] | [3] | [4] | [5] | [6] | [8] | [9] | [10] | [11] | [17] | [14] | [15] | [18] | [19]

CC1(C)CC(N)CC(C)(C)N1
inactive: [1] | [2] | [3] | [4] | [6] | [7] | [8] | [9] | [10] | [11] | [16] | [17] | [12] | [14] | [20] | [15] | [18]

CC(C)(C)OC=O
inactive: [1] | [2] | [3] | [4] | [5] | [6] | [7] | [8] | [9] | [10] | [17] | [13] | [14] | [20] | [18] | [19]

CC(C)CC(=O)N[C@H](C(=O)N[C@H](C(=O)N[C@@H](CC(C)C)[C@@H](O)CC(=O)N[C@@H](C)C(=O)N[C@@H](CC(C)C)[C@@H](O)CC(=O)O)C(C)C)C(C)C (Isovaleryl-VV[Sta]A[Sta]-OH)
inactive: [1] | [2] | [3] | [4] | [5] | [6] | [7] | [8] | [9] | [11] | [16] | [17] | [12] | [14] | [15] | [18] | [19]

CC(C)(C)C(=O)CC(=O)C(C)(C)C
inactive: [1] | [2] | [3] | [4] | [5] | [6] | [8] | [9] | [17] | [14] | [20] | [15] | [18] | [19]

CCOC(=O)COc1ccc2c(C)c(CCN(CC)CC)c(=O)oc2c1Cl
inactive: [1] | [2] | [3] | [4] | [5] | [6] | [7] | [8] | [11] | [17] | [14] | [20] | [15] | [18]

COCc1nnc(-c2ccc[n+]([O-])c2)n1-c1c(Cl)c(Cl)cc2[nH]c(=O)c(=O)[nH]c12
inactive: [1] | [2] | [3] | [4] | [5] | [6] | [8] | [9] | [10] | [11] | [17] | [13] | [14] | [20] | [18] | [19]

CCCc1ccc(O)c(OC)c1
inactive: [1] | [2] | [3] | [4] | [5] | [6] | [7] | [9] | [10] | [17] | [14] | [15] | [18]

COC(=O)c1ccc(C(=O)O)cc1
inactive: [1] | [2] | [3] | [4] | [5] | [6] | [8] | [9] | [10] | [11] | [16] | [17] | [12] | [13] | [14] | [20] | [15] | [18] | [19]
